# A selection: hits, their analogues and other compounds. The true share with any hit is near 11%.
# Pf growth 48h = Primary qHTS for delayed death inhibitors of the malarial parasite plastid, 48 hour incubation | Potency, µM (top dose mostly 28.7 µM), hits mostly inhibitors | hit rate 5.9% among 310,000 | P. falciparum luciferase growth in erythrocytes, 48 h
#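 Read-out is firefly luciferase luminescence from an integrated reporter in P. falciparum, so falling signal marks reduced parasite growth. Infected erythrocytes were at 2% hematocrit and 0.1% parasitemia (final) in Albumax-supplemented RPMI 1640.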
# Pf growth 96h = Primary qHTS for delayed death inhibitors of the malarial parasite plastid, 96 hour incubation. P. falciparum luciferase reporter growth, 96 h. Potency, µM (doses to about 28.7 µM), hits mostly inhibitors. hit rate 6.9% among 320,000. AID 504834, 2011
#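 Luminescence readout: decreased luciferase signal marks inhibited growth of reporter-expressing P. falciparum in infected red cells (2% hematocrit, 0.05% parasitemia final), exposed to compound two generations (96 h, 37 C, 5% CO2).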
# HCV inhibitor = qHTS Assay for Inhibitors of Hepatitis C Virus (HCV) | Potency, µM (top dose mostly 41.8 µM), most hits filed as inhibitors | hit rate 3.4% among 340,000 | Huh7.5.1 HCVcc-Cre infection, luciferase reporter, 44 h
#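 Luciferase read-out (15 sec integration) after a 15 min room-temperature substrate step quantifies HCVcc-Cre infection. Cells, 1,000 per well, had compound added 4 h post-plating, then virus at ~0.5 moi, and were cultured 44 h.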
# AmpC inh detg = qHTS Inhibitors of AmpC Beta-Lactamase (assay with detergent) | P00811 | AmpC hydrolysis of nitrocefin, absorbance 480 nm, 0.01% Triton | Potency, µM (titrated, usually from 114 µM), usual class: inhibitors | hit rate 0.041% among 370,000 | AID 485294, 2010; also: nearly all actives have a fitted effect of over 25% in size
# Target sequence (P00811 whole entry, looked up): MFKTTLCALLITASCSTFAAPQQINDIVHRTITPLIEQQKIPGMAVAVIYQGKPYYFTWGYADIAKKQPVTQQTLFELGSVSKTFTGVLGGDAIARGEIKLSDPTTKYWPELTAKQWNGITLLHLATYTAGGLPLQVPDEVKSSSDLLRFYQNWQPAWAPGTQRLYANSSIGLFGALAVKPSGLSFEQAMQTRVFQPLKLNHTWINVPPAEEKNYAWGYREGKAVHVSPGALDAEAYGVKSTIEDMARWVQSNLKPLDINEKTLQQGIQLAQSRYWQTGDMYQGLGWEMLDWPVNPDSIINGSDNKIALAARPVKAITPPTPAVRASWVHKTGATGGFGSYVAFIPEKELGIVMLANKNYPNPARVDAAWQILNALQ
#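 AmpC (5.3 nM in the dispensed reagent) in 20 mM phosphate pH 7.0 with 0.01% (detergent screen) or 0.0001% Triton X-100 was preincubated with compounds for 15 min at room temperature. Nitrocefin was then added from an 800 uM solution, and hydrolysis was followed at 480 nm.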
# AmpC no deterg = qHTS Inhibitors of AmpC Beta-Lactamase (assay without detergent); AmpC nitrocefin hydrolysis, absorbance 480 nm, 0.0001% Triton; P00811; Potency, µM (series often up to 57.1 µM), usual class: inhibitors; hit rate 0.52% among 330,000; also: nearly all actives have a fitted effect of over 20% in size
#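 20 mM phosphate pH 7.0 + 0.01% (detergent screen) or 0.0001% Triton X-100; 5.3 nM AmpC reagent; cpd preinc 15 min RT; nitrocefin (800 uM stock) to start; A480 q20 s × 4 min; Activity was normalised to no-enzyme and no-compound control wells.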
# AMA1 RON2 block = qHTS for Inhibitors of AMA1-RON; Towards Development of Antimalarial Drug Lead: Primary Screen; AID 720542, 2013; AlphaScreen AMA1-biotinylated RON2 peptide binding; Plasmodium falciparum AMA1 (3D7) - RON2 peptide interaction; hit rate 0.2% among 360,000; Potency, µM (doses to about 58.2 µM), actives largely listed as inhibitors; also: nearly all actives have a fitted effect of over 45% in size
#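 AMA1 (3D7) with his tag at 25 nM final met compounds first, then biotinylated RON2 peptide at 25 nM; detection used donor plus acceptor beads, 10 µg/mL apiece, read by AlphaScreen after 30 min at room temperature.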
# Hits are given with their value; 0 = inactive; ? = inconclusive; - = no result shown; [ ] = another dose, or the depositor's remark. Calls follow the shape of the dose curve; as a rule, active = well fitted curve in the direction sought with a large enough effect; inconclusive = small, poorly fitted or top-dose-only effect, or another doubt; inactive = no such curve, though single readings can be large; an effect the other way counts as inactive or inconclusive.
SMILES,Pf growth 48h,Pf growth 96h,HCV inhibitor,AmpC inh detg,AmpC no deterg,AMA1 RON2 block
COc1ccccc1C(=O)Nc1ccc2nc(SCC(=O)N(C)C)sc2c1,?,12µM,0,0,0,0
Cc1ccc(S(=O)(=O)c2nc(C)oc2NCc2ccccc2)cc1,0,0,0,50.1µM,0,-
Cc1cccc(NC(=O)c2cc(S(=O)(=O)N3CCCCC3)ccc2Cl)n1,9.3µM,?,0,?,0,0
CCOc1ccc(-n2c(-c3ccccc3)c[n+]3c2CCCCC3)cc1,?,?,?,0,0,0
O=C1c2[nH]nc(-c3ccccc3O)c2C(c2cccc(Cl)c2)N1Cc1ccco1 (stereo not drawn),8.28µM,-,12.6µM,0,0,0
Cc1cc(NS(=O)(=O)c2ccc(Nc3nc(-c4sc(NC(=O)c5ccccc5)nc4C)cs3)cc2)no1,0,-,-,0,0,-
CC(C)Oc1ccc(C(=O)NCC(=O)N2CCN(S(=O)(=O)/C=C/c3ccccc3)CC2)cc1,15µM,?,?,0,0,0
O=C(NC(=S)Nc1ccc(NC(=O)c2cccs2)cc1)c1ccco1,1.65µM,?,?,0,0,0
COC(=O)c1ccc(Nc2ncnc3c2nc2n3CCCC2)cc1,-,-,-,0,-,-
O=C(NCc1ccco1)c1ccc2nc([C@@H]3O[C@H](CO)[C@H](O)[C@H](O)[C@H]3O)[nH]c2c1,-,-,-,-,-,0
CC1CCN(C(=O)c2cc3c(=O)n(C)c4cc(Cl)ccc4c3s2)CC1,-,-,-,0,-,-
CC1CCCN(C(=S)NCc2ccccc2)C1 (stereo not drawn),0,0,0,0,0,0
C=CCn1c(COc2ccccc2F)nnc1SCC(=O)Nc1cc2oc3ccccc3c2cc1OC,0,0[5.75 µM],7.1µM,?,0,0
O=S(=O)(c1ccc(SCCOc2cccc(Br)c2)nc1)N1CCCC1,?,?,10µM,0,0,0
C=CCNc1oc(COc2ccc(C)cc2)nc1C#N,-,6.57µM,0,0,0,0
COc1ccc(N2CCN(CCCn3c(=S)[nH]c4ncccc4c3=O)CC2)cc1,-,13µM,0,?,0,0
CC(=O)OC1CCC2(C)C(COc3ccc4ccc(=O)oc4c3)C(C)(O)CCC2C1(C)C (stereo not drawn),?,9.28µM,?,0,0,0
N=c1ccn(Cc2cccc(Cl)c2)cc1,2.6µM,?,2.5µM,0,0,0
CCOC(=O)C1CCN(Cc2cn3c(-c4ccc(OC)cc4)nnc3s2)CC1,-,-,-,0,-,-
CC(=O)N1CCCc2cc(S(=O)(=O)N3CCCC(C(=O)Nc4ccc(C)c(C)c4)C3)ccc21 (stereo not drawn),-,-,-,0,-,-
CCn1c(SCC(=O)Nc2cccc(O)c2)nc2c1c(=O)n(C)c(=O)n2C,0,?,0,0,0,?
CCn1c(COc2ccccc2C)nnc1SCC(=O)N1CCCCC1,?,7.4µM,0,0,0,0
O=C(NCc1ccccc1)c1ccc(Cl)c(S(=O)(=O)N2CCCC2)c1,-,-,0,-,0,0
Cc1ccc2c(c1)N(C(=O)Nc1cccc3c1CCCC3)CCO2,-,-,-,0,-,-
Cc1oc(-c2ccc(Cl)cc2)nc1CN1CCCC(C(=O)NCc2ccccc2)C1 (stereo not drawn),-,-,-,0,-,-
SMILES,Pf growth 48h,Pf growth 96h,HCV inhibitor,AmpC inh detg,AmpC no deterg,AMA1 RON2 block
COCc1cc(=O)n2[nH]cc(-c3ccccc3)c2n1,0,0,0,0,0,0
COCCCNC(=O)c1ccc(CS(=O)(=O)c2ccc(OC)cc2)o1,0,10µM,0,?,0,0
O=C(NCc1ccccc1Cl)c1ccc(CS(=O)(=O)c2ccc(Br)cc2)o1,-,-,-,0,-,-
COCCNC(=O)CCn1c(=O)oc2ccccc21,0,0,0,?,0,0
Cc1ccc(CSc2nn3c(=O)c(C)nnc3s2)cc1,8.3µM,?,0,0,0,0
COc1ccccc1N1CCN(S(=O)(=O)c2c(C)nc3sc(C)c(C)n3c2=O)CC1,-,-,-,0,-,-
CCOc1ccc(N(C(=O)CC(C)C)S(=O)(=O)c2ccc3c(c2)oc(=O)n3C)cc1,-,-,-,0,-,-

# Bioassay records: PubChem, National Center for Advancing Translational Sciences (NCATS)
